Most compounds without a hit are left out; they make up all but 3.7% or so of the library.
HTT ATP protect: cytoprotection in Huntington HTT-Q103 PC12 cell model | AID 1471 | PC12 HTT-Q103 induced, cytoprotection, ATP luminescence, 40 h | Potency, µM (highest dose often 56.4 µM), hits mostly activators | 230,000 compounds, 0.14% hits; further: nearly all actives have a fitted effect of over 45% in size
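Stable PC12 Q103-GFP cells in serum-supplemented, phenol red-free DMEM; induction by tebufenozide at 100 nM final; compound dose series; cell viability quantified luminescently from ATP.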
Tau FP inhib: inhibitors of human tau fibril formation; AID 1468; P10636; 280,000 compounds, 0.39% hits; Potency, µM (doses to about 57.7 µM), actives largely listed as inhibitors; K18 P301L tau heparin fibrillization, Alexa594 FP, 6 h; further: nearly all actives have a fitted effect of over 55% in size
Target sequence (P10636 561-689 P618L limits assumed): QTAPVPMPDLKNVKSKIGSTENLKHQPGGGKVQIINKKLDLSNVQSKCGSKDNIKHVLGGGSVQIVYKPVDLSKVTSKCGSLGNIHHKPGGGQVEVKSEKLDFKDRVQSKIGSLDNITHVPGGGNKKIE
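K18 P301L tau (15 uM unlabeled/0.24 uM Alexa 594-labeled, final) + compound + heparin 20 uM final; 100 mM NaOAc pH 7; 6 hr 37 C; ThT 30 uM final added, 1 hr RT; FP ex 555/em 632 nm.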
Tau fluor cs: counter-screen for tau fibril formation inhibitors | tau K18 P301L Alexa594 fluorescence, heparin fibrillization | Potency, µM (top dose mostly 57.7 µM) | 280,000 compounds, 0.93% hits; further: nearly all actives have a fitted effect of over 55% in size
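Human tau K18 P301L (15 uM unlabeled, 0.24 uM Alexa 594-labeled) in 100 mM sodium acetate pH 7 with 20 uM heparin, 6 hr at 37 C. ThT 30 uM added, 1 hr ambient; Alexa 594 FP and total fluorescence read at 555/632 nm.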
HTT aggregate: mutant huntingtin aggregation inhibition; 220,000 compounds, 1.1% hits; PC12 HttQ103-GFP aggregates, Acumen cytometry, 40 h; Potency, µM (series often up to 46.1 µM), most hits filed as inhibitors; further: nearly all actives have a fitted effect of over 60% in size
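Multiplexed with ATP-based cell death, this channel scores GFP aggregates in PC12 cells expressing inducible HTTex1-Q103-GFP. Induction used 100 nM tebufenozide; compounds were tested in concentration series.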
Tau fibril ThT: blocks human tau fibril formation measured by thioflavin T; 270,000 compounds, 2.1% hits; recombinant tau K18 P301L (four-repeat tau fragment), heparin-induced fibrillization, ThT fluorescence; Potency, µM (doses to about 57.4 µM), most hits filed as inhibitors; P10636; further: nearly all actives have a fitted effect of over 55% in size
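Tau K18 P301L fragment (15 uM unlabeled plus 0.24 uM Alexa 594-labeled) in 100 mM sodium acetate pH 7 with compound, fibrillization induced by 20 uM heparin for 6 hr at 37 C. Thioflavin T (30 uM) added, fluorescence read after 1 hr (ex 450, em 510 nm).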
Large screens that a line does not name were inactive; [ ] = another dose, or the depositor's remark. The call rests on the fitted dose curve; in most records, active means well fitted curve in the direction sought with a large enough effect; inconclusive means small, poorly fitted or top-dose-only effect, or another doubt; inactive means no such curve, though single readings can be large; an effect the other way counts as inactive or inconclusive.

COc1cc(NCCCCCCCN)c2ncccc2c1	HTT aggregate 1.8µM
Cc1sc(-n2c(C)cc(/C=C3\SC(=S)NC3=O)c2C)c(C#N)c1C	Tau fluor cs inconclusive, Tau fibril ThT inconclusive
N#CC1=C2SCN(Cc3ccco3)CN2C(=O)CC1c1ccc(Cl)cc1 (stereo unspecified)	Tau FP inhib inconclusive, Tau fibril ThT 18µM
CC(=O)N[C@H]1[C@H](O[C@@H]2c3ccc(c(Cl)c3)Oc3cc4cc(c3O[C@@H]3O[C@H](CO)[C@@H](O)[C@H](O)C3C)Oc3ccc(cc3Cl)C[C@H]3NC(=O)[C@@H](N)c5ccc(O)c(c5)Oc5cc(O)cc(c5)[C@H](NC3=O)C(=O)N[C@H]4C(=O)N[C@H]3C(=O)N[C@@H]2C(=O)N[C@@H](C(=O)O)c2cc(O)cc(O[C@H]4O[C@H](CO)[C@@H](O)C(O)[C@@H]4O)c2-c2cc3ccc2O)O[C@H](CO)[C@@H](O)[C@@H]1O (stereo partly specified)	none (no result: Tau FP inhib, Tau fluor cs, Tau fibril ThT)
CN1CCN(c2ncc3nc(-c4cccs4)c(=O)n(C[C@H]4CCCO4)c3n2)CC1	none (no result: Tau FP inhib, Tau fluor cs, HTT aggregate, Tau fibril ThT)
O=c1cc(N2CCc3ccccc32)[nH]c(=O)n1-c1ccc(Br)cc1	Tau FP inhib inconclusive, Tau fibril ThT 28µM
CC(=O)NCc1ccc(S(=O)(=O)NC(C(=O)O)C(C)C)cc1 (stereo unspecified)	Tau FP inhib inconclusive, Tau fibril ThT 25µM
Cn1cc(Cl)c(C(=O)Nc2nc3ccccc3s2)n1	none
Cc1ccc(C)c(N=Nc2nc3ccccc3n2C)c1	Tau fluor cs inconclusive, Tau fibril ThT 5.6µM
COc1ccccc1C(=O)Nc1sc(Nc2ccccc2)nc1C(N)=O	Tau FP inhib inconclusive, Tau fluor cs 7.08µM[quencher], Tau fibril ThT 3.16µM (no result: HTT ATP protect, HTT aggregate)
CC[C@@H]1C(c2cccc(C)c2)=NN(c2ccc(Br)cc2)[C@H]1C(=O)N1CCOC1=O	Tau fluor cs 8.9µM[quencher], Tau fibril ThT inconclusive (no result: HTT ATP protect, HTT aggregate)
COc1ccc(-c2[nH]c(-c3ccc(OC)c(OC)c3)nc2SCC(=O)Nc2ccccc2)cc1	Tau fluor cs 6.31µM[quencher] (no result: HTT ATP protect, HTT aggregate)
CC(C)=CCc1c(O)cc2oc3c(CC=C(C)C)c(O)c(O)c(CC=C(C)C)c3c(=O)c2c1O	Tau fluor cs 14µM[quencher], Tau fibril ThT inconclusive
O=C(COc1ccccc1Cl)N1CCN(c2ccc([N+](=O)[O-])c(N3CCOCC3)c2)CC1	Tau fluor cs inconclusive, Tau fibril ThT 13µM
COc1ccc(-c2nnc(SCC(=O)Nc3cccc(C(F)(F)F)c3)s2)cc1	Tau fibril ThT inconclusive (no result: HTT ATP protect, HTT aggregate)
NC(=S)n1[nH]c(-c2ccc([N+](=O)[O-])cc2)c(N=Nc2ccc(Cl)cc2)c1=O	Tau fluor cs inconclusive, HTT aggregate 7.94µM, Tau fibril ThT 3.98µM
O=C1c2ccccc2C(=O)N1c1cccc(-c2csc(Nc3ccc4c(c3)OCO4)n2)c1	Tau FP inhib inconclusive, Tau fluor cs 7.94µM[quencher], Tau fibril ThT 8.91µM
CCCCc1cc2c(cn1)=C(OC(=O)c1ccco1)C(C)(OC(=O)CC)C(=O)C=2 (stereo unspecified)	none (no result: HTT aggregate)
Cc1ccc(N(C)C)cc1	none (no result: Tau FP inhib, Tau fluor cs, HTT aggregate, Tau fibril ThT)
CCCn1c(C)nc2c(NCCCN(CCO)CCO)nc(C)nc21	none (no result: HTT aggregate)
O=C1C2C3C=CC(C3)C2C(=O)N1c1ccc2c(c1)OCO2 (stereo unspecified)	Tau FP inhib inconclusive, Tau fluor cs inconclusive, Tau fibril ThT 32µM
COc1ccccc1OS(=O)(=O)c1ccc(NC(C)=O)cc1	HTT aggregate inconclusive
Nc1cc(-c2cccc(F)c2)nn1S(=O)(=O)c1cccc2nsnc12	none
O=C(NCc1ccco1)c1cccn2c(=O)c3cc4ccccc4cc3nc12	Tau fibril ThT 2.82µM
CC(C)(C)c1ccc(OCC(=O)O)c(Cl)c1	none (no result: Tau FP inhib, Tau fluor cs, HTT aggregate, Tau fibril ThT)
O=C1c2ccc([N+](=O)[O-])cc2NC(c2ccco2)N1/N=C/c1ccco1 (stereo unspecified)	Tau fluor cs inconclusive, Tau fibril ThT 13µM
S=c1[nH]nc(-c2cc(-c3ccccc3)n[nH]2)n1/N=C/C(Br)=C/c1ccccc1	Tau FP inhib inconclusive, Tau fluor cs inconclusive, Tau fibril ThT 18µM
Cc1cccc(NC(=O)CSc2nc3n[nH]c(C)c3c(=N)n2-c2cccc(Cl)c2)c1	Tau FP inhib inconclusive, Tau fluor cs inconclusive (no result: HTT ATP protect, HTT aggregate)
CCOC(=O)CN1C(=O)C(CC)Oc2ccccc21 (stereo unspecified)	none
